Source: PubChem
Shown are actives, neighbours in structure and some others; about 7.5% of the full set was active somewhere.
NPC1 promoter act = qHTS Assay for NPC1 Promoter Activators; Potency, µM (series often up to 9.22 µM), actives largely listed as activators; actives 2.4% (n = 320,000); Huh7 NPC1 promoter luciferase reporter, 24 h; note: nearly all actives have a fitted effect of over 60% in size
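Huh7 cells stably carrying NPC1 promoter–luciferase, plated in Opti-MEM with 10% FBS for 2 h, were exposed to compound in DMSO for 24 h at 37 °C; luciferase reagent was added for 10 min and luminescence read.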
ELG1 genotox = qHTS screen for small molecules that induce genotoxicity in human embryonic kidney (HEK293T) cells expressing luciferase-tagged ELG1; Potency, µM (titrated, usually from 46 µM), hits mostly activators; HEK293T ELG1-luciferase reporter, luminescence, 16 h; actives 1.3% (n = 330,000); note: nearly all actives have a fitted effect of over 60% in size
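Luminescence read-out: rising ELG1-luciferase signal, reflecting elevated ELG1 protein under genetic stress, flags genotoxic compounds. Cells were treated for 16 hr at 37 °C before ONE-Glo detection.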
KinaseGlo FLuc = Counterscreen for Luciferase (Kinase-Glo TM) Inhibition. Luciferin 4-monooxygenase (Photuris pensylvanica), Q27757. Kinase-Glo luciferase, ATP luminescence, 8 min. Potency, µM (titrated, usually from 38.3 µM), most hits filed as inhibitors. actives 0.28% (n = 200,000). AID 1379, 2008; note: nearly all actives have a fitted effect of over 60% in size
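Compounds were added to a substrate mix at pH 7.2 (50 mM imidazole, 10 uM ATP, within the enzyme's linear range), followed by Kinase-Glo detection reagent; luminescence was measured after 8 minutes at ambient temperature.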
FLuc modulator = qHTS profiling assay for firefly luciferase inhibitor/activator using purifed enzyme and Km concentrations of substrates (counterscreen for miR-21 project); Luciferin 4-monooxygenase (Photinus pyralis), P08659; purified FLuc, Km substrates, luminescence inhibition; Potency, µM (titrated, usually from 57.5 µM), actives largely listed as inhibitors; actives 6.9% (n = 360,000); note: nearly all actives have a fitted effect of over 55% in size
Target sequence (P08659 whole entry, looked up): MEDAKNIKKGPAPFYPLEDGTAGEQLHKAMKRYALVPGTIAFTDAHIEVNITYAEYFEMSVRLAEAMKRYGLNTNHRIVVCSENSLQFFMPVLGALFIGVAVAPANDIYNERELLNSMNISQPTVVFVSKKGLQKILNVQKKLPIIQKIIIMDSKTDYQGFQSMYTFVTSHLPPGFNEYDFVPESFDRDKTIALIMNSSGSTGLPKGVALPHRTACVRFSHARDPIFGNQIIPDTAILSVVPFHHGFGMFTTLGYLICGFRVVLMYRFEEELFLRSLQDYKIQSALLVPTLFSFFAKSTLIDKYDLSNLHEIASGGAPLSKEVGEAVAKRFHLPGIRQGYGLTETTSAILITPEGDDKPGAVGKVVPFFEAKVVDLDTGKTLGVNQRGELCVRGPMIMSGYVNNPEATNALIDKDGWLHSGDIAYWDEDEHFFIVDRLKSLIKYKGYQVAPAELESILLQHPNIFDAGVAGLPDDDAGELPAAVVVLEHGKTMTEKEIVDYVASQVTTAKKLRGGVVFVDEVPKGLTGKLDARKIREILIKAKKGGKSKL
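Purified P. pyralis luciferase, 10 nM final, with Km-level 10 uM D-luciferin and 10 uM ATP in 50 mM Tris acetate pH 7.5, 10 mM Mg acetate, 0.01% Tween-20, 0.05% BSA; 6-point qHTS titration about 60 µM downward; luminescence read.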
SMN2 splice up = qHTS Assay for Enhancers of SMN2 Splice Variant Expression. Potency, µM (top dose mostly 46.1 µM), hits mostly activators. HEK293 SMN2-luciferase splicing reporter, luminescence, 30-36 h. actives 2.8% (n = 210,000); note: nearly all actives have a fitted effect of over 55% in size
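HEK293 cells carry an SMN2 minigene-luciferase reporter in which exon 7 inclusion puts luciferase in frame. Cells were seeded at 2000 cells/well, attached for 10-12 hours, then exposed to compounds for 30-36 hours at 37C before ONE-Glo luminescence.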
Rab9 prom act = qHTS Assay for Rab9 Promoter Activators. Huh7 Rab9 promoter-luciferase reporter, luminescence, 24 h. Potency, µM (series often up to 9.22 µM), actives largely listed as activators. actives 2.8% (n = 320,000). AID 485297, 2010; note: nearly all actives have a fitted effect of over 60% in size
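Measured in stably transfected Huh7 cells bearing a Rab9 promoter–luciferase construct: 24 h compound treatment at 37 °C, followed by luminescence detection.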
Numbers stand for hits; n = inactive; u = inconclusive; x = no result given; [ ] = dose if it differs, or a comment. Calls come from the whole dose curve; as a rule, active = well fitted curve in the direction sought with a large enough effect; inconclusive = small, poorly fitted or top-dose-only effect, or another doubt; inactive = no such curve, though single readings can be large; an effect the other way counts as inactive or inconclusive.

SMILES | NPC1 promoter act | ELG1 genotox | KinaseGlo FLuc | FLuc modulator | SMN2 splice up | Rab9 prom act
Cc1ccc(-n2c(C)cc(/C=N/NC(=O)c3ccncc3)c2C)c(C)c1 | n | n | n | 12µM | n | n
O=C(NCCc1ccccc1)c1ccc(Br)o1 | u | u | n | u | n | 4µM
Cc1nc2c(-c3ccccc3)cnn2c(N)c1-c1ccccc1 | u | u | x | 0.21µM | x | n
CC(C)C(=O)Nc1nnc(NC(=S)Nc2ccccc2)s1 | u | u | n | 21µM | n | 4.5µM
CCOC(=O)c1ccc(-n2c(N)c(C(=O)NCc3ccco3)sc2=S)cc1 | n | n | n | n | n | n
CC(/C=N/Nc1nc(C)cc(C)n1)=C\c1ccc(C(C)C)cc1 | n | n | n | 19µM | n | n
CC(=O)c1ccc(NC(=O)c2nc3ccccc3nc2N2CCCCC2)cc1 | x | x | x | n | x | x
CCCCOc1ccc(-c2nnc(-c3cc[n+](C)cc3)o2)cc1 | n | n | n | n | x | n
COc1cc(/C=C2/C(=O)N(c3ccc(Br)cc3)N=C2C)cc([N+](=O)[O-])c1O | n | n | x | u | x | n
CCc1noc(C)c1C(=O)OCC(=O)Nc1cccc(C)c1 | n | n | x | n | x | n
CNCc1ccccc1OCc1ccc(F)cc1 | n | n | n | n | n | n
O=C(Nc1ccc(Cl)cc1)Nc1ccc2c(c1)N1CCN=C1S2 | n | n | n | 8.49µM | n | n
COc1ccc(-c2cc(C(F)(F)F)n3nc(C(=O)O)c(Cl)c3n2)cc1OC | x | x | x | n | n | x
COCCN(Cc1ccccc1)C(=O)c1ccc(C(=O)c2ccccc2)cc1 | n | n | x | n | x | n
C/C(=N\Nc1nncc2ccccc12)c1cccc(OC(F)F)c1 | 1µM | 2.91µM | x | 1.07µM | x | 1.12µM
Cc1cc(C(=O)CN2CCC(C)CC2)c(C)n1-c1ccccc1F | n | u | n | 1.9µM | u | n
O=C(CCCn1c(=O)c2cccn2c2ccccc21)Nc1cccc(Cl)c1 | x | x | x | 12µM | x | x
Cc1ccn2cc(-c3cccc(S(=O)(=O)N4CC(C)OC(C)C4)c3)nc2c1 (stereo not given) | n | n | x | u | x | n
Cc1cccc(C(=O)Nc2ccc(C(=O)N/N=C/c3ccc4c(c3)OCO4)cc2)c1 | n | n | x | n | x | n
Cc1cccc(NC(=O)/C=C/c2cccs2)n1 | 2.82µM | u | 12.6µM | 4.78µM | 3.16µM | 2.51µM
Cc1cc(NC(NC(=O)c2ccco2)(C(F)(F)F)C(F)(F)F)no1 | n | n | n | n | n | n
COc1ccc(C)cc1Nc1n[n+](-c2ccccc2)c(-c2ccc(N(C)C)cc2)s1 | n | n | x | n | x | n
O=Cc1ccc(OCc2ccccn2)cc1 | n | n | u | u | 16µM | n
CC(C)c1ccc(NC(=O)Nc2cnccn2)cc1 | u | u | x | 6.75µM | x | u
O=C(c1cc(COc2ccc(F)cc2F)on1)N1CC2C[C@@H]3CC1C[C@H](C2)C3 | u | n | x | 16.9µM | x | u
SMILES | NPC1 promoter act | ELG1 genotox | KinaseGlo FLuc | FLuc modulator | SMN2 splice up | Rab9 prom act
CCOc1ccc2nc(Cl)sc2c1 | n | n | n | n | n | n
COc1ccc(C(=O)Nc2nc3ccccc3s2)c(OC)c1 | u | n | x | 0.0151µM | x | n
COc1ccc(-c2cn(-c3ccc(C)cc3)c(S(=O)(=O)CC(=O)Nc3ccccc3)n2)cc1 | x | x | x | u | 13µM | x
O=C(CSc1nnc(Nc2ccccc2)s1)NC1CC1 | n | n | x | u | x | n
CN(C)N=Nc1ccc(S(N)(=O)=O)cc1 | n | n | n | n | x | n
CC1Cc2cc(S(=O)(=O)CCC(=O)Nc3ccc(F)cc3Cl)ccc2N1C(=O)C1CC1 (stereo not given) | x | x | x | n | x | x
O=C(NC(=S)NNC(=O)c1ccccc1O)c1ccco1 | n | n | n | 21µM | n | n
O=C(NCCc1c[nH]c2ccccc12)c1cnc2n(c1=O)CCS2 | u | n | n | u | u | 4.5µM
O=C(O)c1cc(Sc2ccc(Br)cc2)nc2ccccc12 | n | n | n | u | n | n
